# Laboratory results from PubChem BioAssay (Tox21).
# Unmarked numbers belong to inactive results. Records with an inconclusive call do not appear. Where a call stands in place of a potency, no number is given. Active and inactive are the calls of the source. Unless noted, calls follow the shape of the dose curve; as a rule, active = well fitted curve in the direction sought with a large enough effect in the repeat runs; inconclusive = weak or mixed curves; inactive = no such curve, though single readings can be large; an effect the other way counts as inactive or inconclusive.
# Tests used:
# [1] = qHTS assay to identify small molecule agonists of the hypoxia (HIF-1) signaling pathway (AID 1224846; active = well fitted activation curve with a large enough effect in the signal ratio in the repeat runs, not every such curve was filed as active; the % refers to the signal ratio)
# In short: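 ME-180 HRE-bla reporter cells; compounds in DMSO, 17 h at 37C; read-out beta-lactamase via CCF4-AM FRET.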
# [2] = qHTS assay to identify small molecule agonists of H2AX - cell viability counter screen (AID 1224847; calls by dose curve; also: nearly all actives have a fitted effect of over 30% in size; also: potency is read from the fitted curve at half-maximal effect)
# In short: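 CHO-K1 cells plated overnight at 37C, then exposed 3 h at 37C to compounds at 15 concentrations (0.76% DMSO final). Viability by CellTiter-Glo luminescence after 30 min at room temperature.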
# [3] = qHTS RealTime-Glo MT Cell Viability Assay in HepG2 cells - 24 hour (AID 1224867); also: nearly all actives have a fitted effect of over 50% in size; also: potency is read from the fitted curve at half-maximal effect
# In short: (§1)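 Cell number in HepG2 cultures estimated from NanoLuc luminescence generated by metabolic reduction of a prosubstrate by living cells. The homogeneous, nonlytic format allowed repeated reads at 0, 8, 16, 24, 32 and 40 h of compound exposure.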
# [4] = A CellTox Green Cytotoxicity Assay to monitor cytotoxicity in HEK293 cells - 0 hour (AID 1224869); also: nearly all actives have a fitted effect of over 50% in size
# In short: (§2)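 Real-time, in one plate: 600 HEK293 cells/well with dead-cell DNA dye, pinned compound after 5 h, 37 C incubation over 40 h; viable cells give no appreciable fluorescence.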
# [5] = qHTS RealTime-Glo MT Cell Viability Assay in HepG2 cells - 40 hour (AID 1224870); also: nearly all actives have a fitted effect of over 50% in size; also: potency is read from the fitted curve at half-maximal effect
# In short: (§3)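 HepG2 cells (600/well) mixed with RealTime-Glo MT reagent, settled 5 h at 37 C/5% CO2 before compound addition. Nonlytic NanoLuc luminescence from viable-cell prosubstrate reduction read repeatedly during 40 h treatment at 37 C.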
# [6] = A CellTox Green Cytotoxicity Assay to monitor cytotoxicity in HEK293 cells - 40 hour (AID 1224871); also: nearly all actives have a fitted effect of over 45% in size; also: potency is read from the fitted curve at half-maximal effect
# In short: as §2
# [7] = qHTS RealTime-Glo MT Cell Viability Assay in HepG2 cells - 8 hour (AID 1224873); also: nearly all actives have a fitted effect of over 55% in size
# In short: as §3
# [8] = A CellTox Green Cytotoxicity Assay to monitor cytotoxicity in HEK293 cells - 24 hour (AID 1224875); also: nearly all actives have a fitted effect of over 45% in size; also: potency is read from the fitted curve at half-maximal effect
# In short: as §2
# [9] = A CellTox Green Cytotoxicity Assay to monitor cytotoxicity in HepG2 cells - 16 hour (AID 1224876); also: nearly all actives have a fitted effect of over 45% in size; also: potency is read from the fitted curve at half-maximal effect
# In short: (§4)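 Cytotoxicity was tracked as dead-cell DNA fluorescence in HepG2 cells treated with test compounds at 37 C; each time-point value comes from one kinetic series spanning 0, 8, 16, 24, 32 and 40 h.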
# [10] = A CellTox Green Cytotoxicity Assay to monitor cytotoxicity in HepG2 cells - 24 hour (AID 1224878); also: nearly all actives have a fitted effect of over 45% in size; also: potency is read from the fitted curve at half-maximal effect
# In short: as §4
# [11] = A CellTox Green Cytotoxicity Assay to monitor cytotoxicity in HepG2 cells - 40 hour (AID 1224879); also: nearly all actives have a fitted effect of over 40% in size; also: potency is read from the fitted curve at half-maximal effect
# In short: as §4
# [12] = qHTS RealTime-Glo MT Cell Viability Assay in HEK293 cells - 0 hour (AID 1224880)
# In short: (§5)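 Kinetic, non-lysing viability readout. Seed HEK293 (600/well) with reagent, incubate 5 h at 37 C/5% CO2, pin 23 nL compound in DMSO, incubate at 37 C, read luminescence at 0, 8, 16, 24, 32, 40 h.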
# [13] = A CellTox Green Cytotoxicity Assay to monitor cytotoxicity in HEK293 cells - 32 hour (AID 1224881); also: nearly all actives have a fitted effect of over 40% in size; also: potency is read from the fitted curve at half-maximal effect
# In short: as §2
# [14] = qHTS assay to identify small molecule antagonists of the estrogen related receptor (ERR) signaling pathway from Tox21 library (AID 1224848); also: nearly all actives have a fitted effect of over 50% in size; also: potency is read from the fitted curve at half-maximal effect
# In short: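 Compounds dissolved in DMSO are pin-transferred onto ERR reporter cells (2,000 per well) that have settled for 6 h at 37 C. Plates then incubate 18 h at 37 C before ONE-Glo luciferase reagent and a luminescence read 30 min later.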
# [15] = qHTS assay to identify small molecule agonists of the estrogen related receptor (ERR) signaling pathway from Tox21 library (AID 1224849; calls by dose curve; also: nearly all actives have a fitted effect of over 15% in size); settings: ERR reporter cell line, ONE-Glo luciferase, 18 h; at 92.4 µM (top of the series) unless noted
# In short: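 Luciferase activity in ERR pathway reporter cells served as the agonist readout; exposure lasted 18 h at 37 C, with ONE-Glo detection after 30 min at room temperature.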
# [16] = qHTS RealTime-Glo MT Cell Viability Assay in HEK293 cells - 32 hour (AID 1224868); also: nearly all actives have a fitted effect of over 50% in size; also: potency is read from the fitted curve at half-maximal effect
# In short: (§6)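 Homogeneous bioluminescent viability format in HEK293 cells (600 cells/well). Following 5 h at 37 C/5% CO2, 23 nL compound was pintooled; the signal was measured repeatedly during 40 h incubation.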
# [17] = qHTS RealTime-Glo MT Cell Viability Assay in HEK293 cells - 16 hour (AID 1224872); also: nearly all actives have a fitted effect of over 50% in size; also: potency is read from the fitted curve at half-maximal effect
# In short: as §6
# [18] = qHTS RealTime-Glo MT Cell Viability Assay in HEK293 cells - 40 hour (AID 1224874); settings: RealTime-Glo luminescence; max response: stronger effect = lower value; also: nearly all actives have a fitted effect of over 50% in size; also: potency is read from the fitted curve at half-maximal effect
# In short: as §5
# [19] = qHTS RealTime-Glo MT Cell Viability Assay in HepG2 cells - 32 hour (AID 1224877); also: nearly all actives have a fitted effect of over 55% in size; also: potency is read from the fitted curve at half-maximal effect
# In short: as §1
# [20] = qHTS assay to identify small molecule agonists of H2AX (AID 1224845; active = well fitted activation curve with a large enough effect in the signal ratio in the repeat runs, not every such curve was filed as active; the % refers to the signal ratio)
# In short: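 Wild-type CHO-K1 cells, plated overnight, exposed 3hr at 37C to 15 concentrations (0.76% DMSO final). Lysed, then HTRF anti-pH2AX (S139) cryptate and anti-H2AX-d2 antibodies, 24 hr room temperature; 665/620 nm emission read.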
compound,measurement,setting,value
c1ccc(CNc2ncnc3c2ncn3C2CCCCO2)cc1 (centres undefined),outcome,[1],inactive
same,Potency,[2],inactive
same,Potency,[3],inactive
same,Potency,[4],inactive
same,Potency,[5],inactive
same,Potency,[6],inactive
same,Potency,[7],inactive
same,Potency,[8],inactive
same,Potency,[9],inactive
same,Potency,[10],inactive
same,Potency,[11],inactive
same,Potency,[12],inactive
same,Potency,[13],inactive
CCN(CC)c1ccc(C(=C2C=CC(=[N+](CC)CC)C=C2)c2ccc(S(=O)(=O)O)cc2S(=O)(=O)[O-])cc1,outcome,[1],inactive
same,Potency,[2],12.7 µM (active)
same,Potency,[14],9.69 µM (active)
same,"activity change, positive = activation",[15],-60.1%
same,Potency,[3],inactive
same,Potency,[16],inactive
same,Potency,[4],inactive
same,Potency,[5],inactive
same,Potency,[6],inactive
same,Potency,[17],inactive
same,Potency,[7],inactive
same,max response,[18],-1.18%
same,Potency,[8],inactive
same,Potency,[9],inactive
same,Potency,[19],inactive
same,Potency,[11],inactive
same,Potency,[12],inactive
same,Potency,[13],inactive
Nc1ccc(N=Nc2ccc(N)cc2)cc1,outcome,[1],inactive
same,Potency,[2],inactive
same,Potency,[3],inactive
same,Potency,[16],inactive
same,Potency,[4],inactive
same,Potency,[5],inactive
same,Potency,[6],inactive
same,Potency,[17],inactive
same,Potency,[7],inactive
same,max response,[18],-7.32%
same,Potency,[9],inactive
same,Potency,[10],inactive
same,Potency,[11],inactive
same,Potency,[12],inactive
same,Potency,[13],inactive
Nc1cccc2c(N)cccc12,outcome,[1],inactive
same,Potency,[2],inactive
same,Potency,[4],inactive
same,Potency,[6],inactive
same,Potency,[8],inactive
same,Potency,[9],inactive
same,Potency,[19],inactive
same,Potency,[10],inactive
same,Potency,[12],inactive
same,Potency,[13],inactive
CC(C)C(O)C(C)(C)CO (centres undefined),outcome,[1],inactive
same,Potency,[2],inactive
same,Potency,[14],0.891 µM (active)
same,"activity change, positive = activation",[15],-71.7%
same,Potency,[3],inactive
same,Potency,[16],0.801 µM (active)
same,Potency,[4],inactive
same,Potency,[5],inactive
same,Potency,[6],inactive
same,Potency,[17],0.899 µM (active)
same,Potency,[7],inactive
same,Potency,[18],0.899 µM (active)
same,Potency,[8],inactive
same,Potency,[9],inactive
same,Potency,[19],inactive
same,Potency,[10],inactive
same,Potency,[11],inactive
same,Potency,[12],inactive
same,Potency,[13],inactive
COc1ccc(N)c([N+](=O)[O-])c1,outcome,[1],inactive
same,Potency,[2],inactive
same,Potency,[3],inactive
same,Potency,[16],inactive
same,Potency,[4],inactive
same,Potency,[5],inactive
same,Potency,[6],inactive
same,Potency,[17],inactive
same,Potency,[7],inactive
same,max response,[18],-15.1%
same,Potency,[8],inactive
same,Potency,[9],inactive
same,Potency,[19],inactive
same,Potency,[10],inactive
same,Potency,[11],inactive
same,Potency,[12],inactive
same,Potency,[13],inactive
CNS(=O)(=O)c1cc(C(=O)N2CCC(CCN3C4CCC3CC(n3c(C)nc5ccccc53)C4)(c3cccc(F)c3)CC2)c(Cl)cc1F (centres undefined),Potency,[20],inactive
same,Potency,[2],inactive
same,Potency,[16],5.49 µM (active)
same,Potency,[4],inactive
same,Potency,[6],inactive
same,Potency,[17],4.36 µM (active)
same,Potency,[18],4.36 µM (active)
same,Potency,[8],inactive
same,Potency,[9],inactive
same,Potency,[10],inactive
same,Potency,[11],inactive
same,Potency,[12],inactive
same,Potency,[13],inactive
O=C(O)/C=C/c1ccc(O)c(O)c1,Potency,[2],inactive
same,Potency,[3],inactive
same,Potency,[16],inactive
same,Potency,[5],inactive
same,Potency,[17],inactive
same,Potency,[7],inactive
same,max response,[18],-2.68%
same,Potency,[8],inactive
same,Potency,[9],inactive
same,Potency,[11],inactive
same,Potency,[12],inactive
same,Potency,[13],inactive
CN(C)CC/C=C1\c2ccccc2Sc2ccc(Cl)cc21,Potency,[2],49.2 µM (active)
same,"activity change, positive = activation",[15],-17.7% [at 42.5 µM]
same,Potency,[3],23.9 µM (active)
same,Potency,[16],23.9 µM (active)
same,Potency,[4],inactive
same,Potency,[5],23.9 µM (active)
same,Potency,[6],23.9 µM (active)
same,Potency,[18],23.9 µM (active)
same,Potency,[9],21.3 µM (active)
same,Potency,[19],23.9 µM (active)
same,Potency,[10],21.3 µM (active)
same,Potency,[11],21.3 µM (active)
same,Potency,[13],26.8 µM (active)
COc1cc(S(=O)(=O)Nc2ccccc2)c(OC)cc1N,outcome,[1],inactive
same,Potency,[2],inactive
same,Potency,[16],inactive
same,Potency,[4],inactive
same,Potency,[5],inactive
same,Potency,[6],inactive
same,Potency,[17],inactive
same,max response,[18],-20.8%
same,Potency,[8],inactive
same,Potency,[9],inactive
same,Potency,[11],inactive
same,Potency,[12],inactive
same,Potency,[13],inactive
CN1CCCN(C(c2ccccc2)c2ccc(Cl)cc2)CC1 (centres undefined),Potency,[20],inactive
same,"activity change, positive = activation",[15],-29.3% [at 42.5 µM]
same,Potency,[4],inactive
same,Potency,[6],26.8 µM (active)
same,Potency,[17],inactive
same,Potency,[7],inactive
same,Potency,[8],23.9 µM (active)
same,Potency,[9],23.9 µM (active)
same,Potency,[19],23.9 µM (active)
same,Potency,[11],21.3 µM (active)
same,Potency,[13],26.8 µM (active)
O=C(c1ccccc1)c1ccc(O)cc1,outcome,[1],inactive
same,"activity change, positive = activation",[15],-59.8%
same,Potency,[3],inactive
same,Potency,[16],inactive
same,Potency,[4],inactive
same,Potency,[5],inactive
same,Potency,[6],inactive
same,Potency,[17],inactive
same,Potency,[7],inactive
same,max response,[18],-20.1%
same,Potency,[8],inactive
same,Potency,[9],inactive
same,Potency,[19],inactive
same,Potency,[10],inactive
same,Potency,[11],inactive
same,Potency,[12],inactive
same,Potency,[13],inactive
CC(CCc1ccc(O)cc1)NCCc1ccc(O)c(O)c1 (centres undefined),outcome,[1],inactive
same,Potency,[2],inactive
same,Potency,[14],inactive
same,"activity change, positive = activation",[15],-12.3% [at 42.5 µM]
same,Potency,[3],inactive
same,Potency,[16],inactive
same,Potency,[4],inactive
same,Potency,[5],inactive
same,Potency,[17],inactive
same,Potency,[7],inactive
same,max response,[18],-18.1%
same,Potency,[8],inactive
same,Potency,[9],inactive
same,Potency,[19],inactive
same,Potency,[10],inactive
same,Potency,[11],inactive
same,Potency,[12],inactive
same,Potency,[13],inactive
